Source: PubChem BioAssay
Values joined by “and” are separate entries in the source; they are usually repeats but may differ in a detail not shown here. Equal entries are not always repeated. Active and inactive are the calls of the source.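 Rule for the calls, unless noted: active = thallium flux through the channel raised or lowered by more than 3 SD from vehicle-only wells, actives on both sides; inactive = the rest.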

Tests used:
[1] = modulation of C. elegans fzo-1 (AID 1259413; call rule not given here;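 note: fzo-1 mutant C. elegans worms in liquid wells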); conditions: C. elegans fzo-1 modulator screen, mean read-out; stronger effect = higher value
[2] = liver-stage malaria parasite growth inhibition, primary screen, cell-based, HepG2, luciferase luminescence, HepG2 viability (AID 624349; in the data active = parasite load remaining mostly below about 12%, no sharp cut-off; inactive = mostly above about 10%;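 note: 100% = mean of DMSO negative control wells on the same plate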); conditions: P. berghei liver stage in HepG2, luciferase luminescence, concentration not given here; parasite load remaining: stronger effect = lower value; viability: measured here: HepG2 viability without parasites
[3] = Cy5 fluorescence interference with SSB-bound oligo, artefact control for HCV NS3 helicase inhibitor project, biochemical, NIH Clinical Collection, E. coli SSB (AID 743268; call rule not given here)
[4] = test system: Hepatitis C virus NS3 helicase; test: HCV NS3 helicase inhibitors, primary screen, biochemical, fluorescence polarization, NIH Clinical Collection (AID 743270; call rule not given here); conditions: NS3 helicase binding to Cy5-dT15 DNA, stronger effect = higher value, concentration not given here
[5] = molecular target: Single-stranded DNA-binding protein (Escherichia coli (strain K12)) (UniProt P0AGE0); test: E. coli SSB displacement from DNA, counter-screen for HCV NS3 helicase inhibitor project, biochemical, fluorescence polarization, NIH Clinical Collection (AID 743271; in the data active = inhibition above about 28%); conditions: stronger effect = higher value, concentration not given here
[6] = fluorescence interference in NS3h assay format, artefact control for HCV NS3 helicase inhibitor project, biochemical, NIH Clinical Collection (AID 743272; call rule not given here;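 note: HCV NS3 helicase with a Cy5 labelled single stranded DNA probe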); conditions: fluorescence interference counterscreen, stronger effect = lower value
[7] = test system: Neuropilin-2 / VEGF-C interaction (human); test: inhibitors of NRP2–VEGF-C binding, biochemical, microplate binding format, z-score (AID 743281; call rule not given here); conditions: microplate NRP2/VEGF-C binding assay; stronger effect = lower value
F380Y = test: modulators of BK channel variants, profiling panel, selectivity assay, cell-based, U2OS BacMam, thallium flux, beta subunits (AID 1259406); conditions: at 30 µM;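 note: initial slope of Thallos dye fluorescence rise after thallium is added; log ratio against the mean of 0.3% DMSO vehicle wells on the same plate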
F380Y/beta1 = test: as above; conditions: at 30 µM
F380Y/beta2Delta = test: as above; conditions: at 30 µM
F380Y/beta4 = test: as above; conditions: at 30 µM
[8] = molecular target: Calcium-activated potassium channel subunit alpha-1 (Homo sapiens) + Leucine-rich repeat-containing protein 26 (Homo sapiens) (UniProt Q12791+Q2I0M4); test: as above; conditions: F380Y/Slo1WT/gamma1, at 30 µM
R275C = test: as above; conditions: at 30 µM
R275C/beta1 = test: as above; conditions: at 30 µM
R275C/beta2Delta = test: as above; conditions: at 30 µM
R275C/beta4 = test: as above; conditions: at 30 µM
R275C/Slo1WT/beta2 = test: as above; conditions: at 30 µM
[9] = sensitizers of A549 cells to miR-34 induction, primary screen, imaging, A549 dox-inducible miR-34, nuclei and caspase counts (AID 1347080;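 active = compounds whose cell count with miR-34 switched on is under 0.7 times the count with it off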); conditions: A549 miR-34 inducible, Hoechst nuclei count, 48 h
[10] = differential killing of epithelial or mesenchymal cells, primary screen, imaging, PC-3E GFP, TEM4-18 mCherry, co-culture (AID 1345086;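 active = compounds killing one labelled cell type while sparing the other, by normalised counts and ratio limits, not self-fluorescent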;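 note: cells exposed to compound for 72 h before imaging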;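 for red/green cell ratio (normalised): normalised mesenchymal count divided by normalised epithelial count so high means epithelial killing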); conditions: imaging cell counts, at 1 µM
[11] = measured here: relative caspase fold change +Dox/-Dox
[12] = measured here: total cells with miR-34 induction, stronger effect = lower value
[13] = measured here: total cells without miR-34 induction
[14] = stronger effect = lower value, cell number ratio, induced over uninduced

Sequence of Calcium-activated potassium channel subunit alpha-1 (Homo sapiens) + Leucine-rich repeat-containing protein 26 (Homo sapiens) (Q2I0M4 whole entry, looked up, one chain of several): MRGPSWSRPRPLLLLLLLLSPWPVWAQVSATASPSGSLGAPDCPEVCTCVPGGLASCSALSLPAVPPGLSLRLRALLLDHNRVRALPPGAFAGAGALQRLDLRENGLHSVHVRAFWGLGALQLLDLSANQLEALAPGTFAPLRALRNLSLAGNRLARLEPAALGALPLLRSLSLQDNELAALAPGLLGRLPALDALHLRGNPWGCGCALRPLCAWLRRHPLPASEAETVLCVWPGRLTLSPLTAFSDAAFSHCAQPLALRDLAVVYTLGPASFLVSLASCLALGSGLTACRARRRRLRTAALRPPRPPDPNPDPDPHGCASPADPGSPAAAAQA

O=C1CCC2(O)[C@H]3Cc4ccc(O)c5c4[C@@]2(CCN3CC2CC2)[C@H]1O5 (stereo not given in full)
inactive: mean signal [1] 227

CC1CCC[C@H](O)CCCCCc2cc(O)cc(O)c2C(=O)O1 (stereo not given in full)
64.7%: viability [2]
inactive: parasite load remaining [2] 34.2% | fluorescence ratio [3] 1.04 | inhibition [4] 2.77% | inhibition [5] 0.67% | fluorescence ratio [6] 0.99 | z-score [7] -0.653 | mean signal [1] 252 | log fold change Tl+ flux (F380Y) 0.0327 | log fold change Tl+ flux (F380Y/beta1) 0.0798 | log fold change Tl+ flux (F380Y/beta2Delta) -0.0124 | log fold change Tl+ flux (F380Y/beta4) 0.0166 | log fold change Tl+ flux [8] 0.0353 | log fold change Tl+ flux (R275C) -0.00393 | log fold change Tl+ flux (R275C/beta4) 0.0349 | log fold change Tl+ flux (R275C/Slo1WT/beta2) 0.035
active: log fold change Tl+ flux (R275C/beta1) 0.141 | log fold change Tl+ flux (R275C/beta2Delta) 0.1

O[C@@H]1CCCC[C@H]1N1CCC(c2ccccc2)CC1
1.17 and 0.745: fold change [9, 11]
8520 and 8230: cell count [9, 12]
93.8% and 73%: viability [2]
9130 and 9500: cell count [9, 13]
inactive: parasite load remaining [2] 78.7% and 101% | fluorescence ratio [3] 0.98 | inhibition [4] 1.19% | inhibition [5] 0.67% | fluorescence ratio [6] 0.91 | z-score [7] -0.802 | mean signal [1] 231 | fold change ([9]; stronger effect = lower value) 0.933 and 0.866

C[C@]12CCC(=O)C=C1CC[C@@H]1[C@@H]2CC[C@@]2(C)[C@H]1CC[C@]2(C)O
inactive: parasite load remaining [2] 82.1% | fluorescence ratio [3] 1.03 | inhibition [4] 0.4% | inhibition [5] -2.41% | fluorescence ratio [6] 0.97 | log fold change Tl+ flux (F380Y) -0.0714 | log fold change Tl+ flux (F380Y/beta1) 0.0212 | log fold change Tl+ flux (F380Y/beta2Delta) -0.0632 | log fold change Tl+ flux [8] 0.0144 | log fold change Tl+ flux (R275C) -0.0155 | log fold change Tl+ flux (R275C/beta1) 0.014 | log fold change Tl+ flux (R275C/beta2Delta) 0.0131 | log fold change Tl+ flux (R275C/beta4) 0.00989 | log fold change Tl+ flux (R275C/Slo1WT/beta2) -0.0244
78%: viability [2]
active: log fold change Tl+ flux (F380Y/beta4) -0.105

NC(=NCc1ccc(Cl)cc1)SCCCc1cnc[nH]1
8670 and 7970: cell count [9, 12]
9480 and 8280: cell count [9, 13]
0.654 and 0.836: fold change [9, 11]
inactive: parasite load remaining [2] 42% | fluorescence ratio [3] 0.97 | inhibition [4] -2.84% | inhibition [5] 0.39% | fluorescence ratio [6] 0.97 | z-score [7] -0.336 | mean signal [1] 232 | fold change ([9]; stronger effect = lower value) 0.914 | fold change [9, 14] 0.963
63.6%: viability [2]

CCOC(=O)C1(c2ccccc2)CCN(CCC(C#N)(c2ccccc2)c2ccccc2)CC1
4590: cell count [9, 13]
inactive: parasite load remaining [2] 6.85% | fluorescence ratio [3] 0.99 | inhibition [4] 1.98% | inhibition [5] 4.52% | fluorescence ratio [6] 0.88 | z-score [7] -0.718 | mean signal [1] 215 | fold change ([9]; stronger effect = lower value) 1.03 | log fold change Tl+ flux (F380Y) -0.0196 | log fold change Tl+ flux (F380Y/beta1) -0.0124 | log fold change Tl+ flux (F380Y/beta2Delta) -0.00205 | log fold change Tl+ flux (F380Y/beta4) 0.0154 | log fold change Tl+ flux [8] -0.0542 | log fold change Tl+ flux (R275C) 0.0145 | log fold change Tl+ flux (R275C/beta4) -0.00148 | log fold change Tl+ flux (R275C/Slo1WT/beta2) 0.0218
62%: viability [2]
4740: cell count [9, 12]
active: log fold change Tl+ flux (R275C/beta1) -0.137 | log fold change Tl+ flux (R275C/beta2Delta) -0.169
1.81: fold change [9, 11]

c1ccc(Cn2ccnc2)cc1
8900: cell count [9, 12]
67.7%: viability [2]
0.727: fold change [9, 11]
inactive: parasite load remaining [2] 66.3% | fluorescence ratio [3] 0.9 | inhibition [4] -1.09% | inhibition [5] 1.97% | fluorescence ratio [6] 0.88 | z-score [7] 0.238 | mean signal [1] 248 | fold change ([9]; stronger effect = lower value) 1.24 | log fold change Tl+ flux (F380Y) 0.0263 | log fold change Tl+ flux (F380Y/beta1) -0.0465 | log fold change Tl+ flux (F380Y/beta2Delta) -0.0252 | log fold change Tl+ flux (F380Y/beta4) -0.0022 | log fold change Tl+ flux [8] -0.0094 | log fold change Tl+ flux (R275C) -0.0227 | log fold change Tl+ flux (R275C/beta1) -0.0133 | log fold change Tl+ flux (R275C/beta2Delta) -0.00773 | log fold change Tl+ flux (R275C/beta4) -0.0192 | log fold change Tl+ flux (R275C/Slo1WT/beta2) -0.0321
7170: cell count [9, 13]

NCCc1ccccn1
95.2%: viability [2]
inactive: parasite load remaining [2] 52.1% | fluorescence ratio [3] 1 | inhibition [4] -1.19% | inhibition [5] -1.64% | fluorescence ratio [6] 1 | z-score [7] 1.2 | mean signal [1] 245 | fold change ([9]; stronger effect = lower value) 1.03 | fold change [9, 14] 1.05 | log fold change Tl+ flux (F380Y) -0.0264 | log fold change Tl+ flux (F380Y/beta1) 0.0119 | log fold change Tl+ flux (F380Y/beta2Delta) -0.0265 | log fold change Tl+ flux (F380Y/beta4) -0.0155 | log fold change Tl+ flux [8] 0.0303 | log fold change Tl+ flux (R275C) -0.0283 | log fold change Tl+ flux (R275C/beta1) -0.0664 | log fold change Tl+ flux (R275C/beta2Delta) -0.0248 | log fold change Tl+ flux (R275C/beta4) -0.0421 | log fold change Tl+ flux (R275C/Slo1WT/beta2) -0.0103
10400 and 8860: cell count [9, 12]
10100 and 8480: cell count [9, 13]
1.57 and 1.54: fold change [9, 11]

C[C@]12CCC(=O)C[C@@H]1CC[C@@H]1[C@@H]2CC[C@@]2(C)[C@H]1CC[C@]2(C)O
inactive: parasite load remaining [2] 79.1% | fluorescence ratio [3] 1.04 | inhibition [4] -0.4% | inhibition [5] -3.18% | fluorescence ratio [6] 0.92 | log fold change Tl+ flux (F380Y) 0.00819 | log fold change Tl+ flux (F380Y/beta1) -0.00468 | log fold change Tl+ flux (F380Y/beta2Delta) 0.0319 | log fold change Tl+ flux (F380Y/beta4) 0.0289 | log fold change Tl+ flux [8] 0.0101 | log fold change Tl+ flux (R275C) -0.0214 | log fold change Tl+ flux (R275C/beta1) 0.0156 | log fold change Tl+ flux (R275C/beta2Delta) 0.0537 | log fold change Tl+ flux (R275C/beta4) 0.00195 | log fold change Tl+ flux (R275C/Slo1WT/beta2) 0.012
70.4%: viability [2]

CCCCC/C=C\C/C=C\C/C=C\C/C=C\CCCC(=O)Nc1ccc(O)cc1
5430 and 5550: cell count [9, 12]
inactive: parasite load remaining [2] 94.1% | fluorescence ratio [3] 0.87 | inhibition [4] 0.4% | inhibition [5] 4.52% | fluorescence ratio [6] 0.88 | z-score [7] 0.572 | mean signal [1] 245 | fold change ([9]; stronger effect = lower value) 1.04 and 0.798
5220 and 6950: cell count [9, 13]
0.71 and 1.12: fold change [9, 11]
87.5%: viability [2]

CC[C@@H]1/C=C/C=C/C[C@H](C)[C@@H](O)[C@](C)(O)C(=O)[C@H](C)[C@@H](O)[C@H](C)C(=O)[C@H](C)[C@@H](O)[C@H](C)/C=C/C(=O)O[C@H]2[C@@H](C)[C@@H](CC1)O[C@@]1(CC[C@@H](C)[C@@H](C[C@H](C)O)O1)[C@@H]2C
1.1: normalised cell number ([10]; measured here: epithelial PC-3E GFP cell survival)
1130: cell count [9, 13]
0.56: normalised cell number ([10]; measured here: mesenchymal TEM4-18 mCherry cell survival)
inactive: mean signal [1] 201 | red/green cell ratio (normalised) ([10]; actives lie on both sides) 0.51 | fold change ([9]; stronger effect = lower value) 0.872
989: cell count [9, 12]
0.921: fold change [9, 11]

Cc1ccc(-c2nc3ccc(C)cn3c2CC(=O)N(C)C)cc1
2.59: fold change [9, 11]
80.3% and 64.4%: viability [2]
9130: cell count [9, 12]
inactive: parasite load remaining [2] 37% and 120% | fluorescence ratio [3] 1.04 | inhibition [4] -1.98% | inhibition [5] -2.41% | fluorescence ratio [6] 1.01 | z-score [7] -0.569 | mean signal [1] 258 | fold change ([9]; stronger effect = lower value) 0.956 | log fold change Tl+ flux (F380Y) -0.0187 | log fold change Tl+ flux (F380Y/beta1) 0.0272 | log fold change Tl+ flux (F380Y/beta2Delta) 0.00568 | log fold change Tl+ flux (F380Y/beta4) -0.00795 | log fold change Tl+ flux [8] -0.0144 | log fold change Tl+ flux (R275C) -0.0227 | log fold change Tl+ flux (R275C/beta1) -0.0502 | log fold change Tl+ flux (R275C/beta2Delta) -0.00561 | log fold change Tl+ flux (R275C/beta4) 0.00879 | log fold change Tl+ flux (R275C/Slo1WT/beta2) 0.00818
9550: cell count [9, 13]
